Results as given in PubChem BioAssay (NCATS).
Values joined by “and” are separate entries in the source; they are usually repeats but may differ in a detail not shown here. Equal values may be shown once. Records with an inconclusive call do not appear. Active and inactive are the calls of the source. Unless noted, calls follow the shape of the dose curve; as a rule, active = well fitted inhibition curve with a large enough effect; inconclusive = small, poorly fitted or top-dose-only effect; inactive = flat fitted curve, though single readings scatter.

Columns and labels:
[1] = Drug repurposing screens with cells derived from glioblastoma tumor samples (AID 1345199); conditions: GBM patient neurospheres viability, ATP luminescence, 48 h; also: nearly all actives have a fitted effect of over 40% in size; also: potency is read from the fitted curve at half-maximal effect; as to activity, negative = cell killing: % is scaled to controls: 0 for no effect and ±100 for the full control effect
Procedure, shortened: (§1)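 Primary testing used CD133+ neurospheres from four GBM patients, seven concentrations, 48 h exposure and ATP-based viability; confirmation added three slower-growing patient lines.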

astro = control astrocytes; assay: as above; conditions: viability, ATP luminescence, 48 h; series mostly up to 45.9 µM
Procedure, shortened: as §1

[2] = molecular target: Nuclear receptor subfamily 1 group I member 2 (Rattus norvegicus) (UniProt Q9R1A7); assay: qHTS assay for small molecule activators of the rat pregnane X receptor (rPXR) signaling pathway (AID 651751; call rule not given here; also: 0% is about no effect); conditions: rPXR reporter cells, luciferase (One-Glo), 24 h
[3] = qHTS assay for small molecule activators of the human pregnane X receptor (PXR) signaling pathway (AID 720659; call rule not given here; also: 0% is about no effect); conditions: DPX-2 HepG2 CYP3A4-luciferase, 24 h; series mostly up to 92.3 µM
[4] = at 45.9 µM (top of the series), tumour line B
[5] = at 45.9 µM (top of the series), tumour line D
[6] = at 46.1 µM (top of the series), tumour line C
[7] = at 46 µM (top of the series), tumour line A

Sequence of Nuclear receptor subfamily 1 group I member 2 (Rattus norvegicus) (Q9R1A7 whole entry, looked up): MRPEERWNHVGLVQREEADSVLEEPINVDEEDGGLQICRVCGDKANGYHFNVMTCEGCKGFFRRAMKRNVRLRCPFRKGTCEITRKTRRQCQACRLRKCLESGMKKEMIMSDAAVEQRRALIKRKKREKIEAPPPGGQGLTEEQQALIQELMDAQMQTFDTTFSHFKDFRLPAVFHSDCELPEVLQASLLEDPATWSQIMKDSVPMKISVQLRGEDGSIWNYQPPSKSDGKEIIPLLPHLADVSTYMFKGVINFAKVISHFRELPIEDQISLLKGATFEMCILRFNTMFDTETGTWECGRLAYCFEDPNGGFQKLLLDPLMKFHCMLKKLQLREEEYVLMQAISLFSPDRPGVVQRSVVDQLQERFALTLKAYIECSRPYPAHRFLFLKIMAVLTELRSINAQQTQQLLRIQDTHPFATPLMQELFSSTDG

NNc1nnc(Cc2ccncc2)c2ccccc12
inactive: activity, negative = cell killing [1, 4] -17.7% | activity, negative = cell killing [1, 5] -26.1% | activity, negative = cell killing [1, 6] -26.3% | Potency (astro)

CC[C@H]1OC(=O)[C@H](C)[C@@H](O[C@H]2C[C@@](C)(OC)[C@@H](O)[C@H](C)O2)[C@H](C)[C@@H](O[C@@H]2O[C@H](C)C[C@H](N(C)C)[C@H]2O)[C@](C)(O)C[C@@H](C)[C@@H]2N[C@@H](COCCOC)O[C@@H]([C@H]2C)[C@]1(C)O
active: Potency ([1]; tumour line A) 11.2 µM
inactive: activity, negative = cell killing [1, 4] -7.98% | activity, negative = cell killing [1, 6] -7.79% | Potency (astro)

COc1ccc(C2NC(=S)N3C(c4ccc(OC)c(OC)c4)NC(=S)N23)cc1OC (stereo not drawn)
inactive: activity, negative = cell killing [1, 4] -19.2% | activity, negative = cell killing [1, 5] -8.84% | activity, negative = cell killing [1, 6] 3.81% | Potency (astro)

CCCC1([C@H](O)C/C=C/[C@H]2[C@H](O)CC(=O)[C@@H]2CCCCCCC(=O)OC)CCC1
inactive: activity, negative = cell killing [1, 4] 0.947% | activity, negative = cell killing [1, 5] -12.7% | activity, negative = cell killing [1, 6] -22% | Potency (astro)
active: Potency ([1]; tumour line A) 20 µM

CCCCCCCCCCCCCCCC(=O)OC[C@@H](COP(=O)([O-])OCC[N+](C)(C)C)OC(=O)CCCCCCCCCCCCCCC
inactive: activity, negative = cell killing [1, 4] -16.6% | activity, negative = cell killing [1, 5] 2.92% | activity, negative = cell killing [1, 6] 0.955% | Potency (astro)

COc1ccc(CCNCC(O)COc2cccc(C)c2)cc1OC (stereo not drawn)
inactive: activity, negative = cell killing [1, 4] -28.4% | activity, negative = cell killing [1, 6] -25.3% | Potency (astro)
active: Potency ([1]; tumour line A) 11.2 µM

O=C(Cn1c(=O)sc2ccc(Cl)cc21)N1CCN(CCO)CC1
inactive: activity, negative = cell killing [1, 4] -0.42% | activity, negative = cell killing [1, 5] -6.64% | activity, negative = cell killing [1, 6] 15.7% | Potency (astro)

C=CS(=O)(=O)O
inactive: activity, negative = cell killing [1, 4] -2.55% | activity, negative = cell killing [1, 5] -4.12% | activity, negative = cell killing [1, 6] -10.9% | Potency (astro)

CC1(C)C2CC[C@]3(C)[C@H](C(=O)C=C4[C@@H]5C[C@@](C)(C(=O)O)CC[C@]5(C)CC[C@]43C)[C@@]2(C)CC[C@@H]1O[C@H]1O[C@H](C(=O)O)[C@@H](O)[C@H](O)[C@H]1O[C@@H]1O[C@H](C(=O)O)[C@@H](O)[C@H](O)[C@H]1O (stereo partly drawn)
inactive: activity, negative = cell killing [1, 4] -4.03% | activity, negative = cell killing [1, 5] -9.47% | activity, negative = cell killing [1, 7] -26.6% | activity, negative = cell killing [1, 6] -1.2% | Potency (astro)

Cc1ccc(C2(O)CCN(CCCC(=O)c3ccc(F)cc3)CC2)cc1
inactive: activity, negative = cell killing [1, 4] -26.3% | Potency (astro)
active: Potency ([1]; tumour line A) 6.31 µM | Potency ([1]; tumour line D) 12.6 µM

CCCCCCCCCC(=O)O
inactive: activity, negative = cell killing [1, 4] -8.75% | activity, negative = cell killing [1, 5] -10.5% | activity, negative = cell killing [1, 7] -20.2% | activity, negative = cell killing [1, 6] -4.57% | Potency (astro) | max response [2] -3.39% and -5.8% | outcome [3]

CNC[C@@H]1CC[C@@H](N)[C@@H](O[C@H]2[C@H](O)[C@@H](O[C@H]3OC[C@](C)(O)[C@H](NC)[C@H]3O)[C@H](N)C[C@@H]2N)O1
inactive: activity, negative = cell killing [1, 4] -14.4% | activity, negative = cell killing [1, 5] -20.8% | activity, negative = cell killing [1, 6] 16.1% | Potency (astro)

C=Cc1ccccc1
inactive: activity, negative = cell killing [1, 4] -11.1% | activity, negative = cell killing [1, 5] 3.17% | activity, negative = cell killing [1, 7] -1.65% | activity, negative = cell killing [1, 6] 3.42% | Potency (astro) | max response [2] 2.91% and 3.44% | outcome [3]

CN(C(=O)CO)c1c(I)c(C(=O)NCC(O)CO)c(I)c(C(=O)NCC(O)CO)c1I (stereo not drawn)
inactive: activity, negative = cell killing [1, 4] -7.14% | activity, negative = cell killing [1, 5] -10.4% | activity, negative = cell killing [1, 6] -4.09% | Potency (astro)

COc1cc2[nH]c(C)c(CCN3CCN(c4ccccc4)CC3)c2cc1OC
inactive: activity, negative = cell killing [1, 4] -18.7% | activity, negative = cell killing [1, 6] -15.6% | Potency (astro)
active: Potency ([1]; tumour line A) 15.8 µM

CCCCCCCCCCCCCCCCCC(=O)OCCO
inactive: activity, negative = cell killing [1, 4] -18.6% | activity, negative = cell killing [1, 5] -21.2% | activity, negative = cell killing [1, 6] -6.14% | Potency (astro)

CN(C)Cc1ccccc1
inactive: activity, negative = cell killing [1, 4] -9.24% | activity, negative = cell killing [1, 5] 4.8% | activity, negative = cell killing [1, 7] -29.4% | activity, negative = cell killing [1, 6] -2.01% | Potency (astro) | max response [2] 2.69% | outcome [3]

O=C(O)c1ccccc1[O-].O=C(O)c1ccccc1[O-].[Zn+2]
inactive: activity, negative = cell killing [1, 4] -5.99% | activity, negative = cell killing [1, 5] -6.7% | activity, negative = cell killing [1, 6] -14.8% | Potency (astro)
